Here are results for six molecules from PubChem BioAssay.

The nature of test [1]: compounds binding Alexa647 anti-His antibody – biochemical, small-molecule microarray, 635 nm fluorescence, artefact control for SMM control protein annotation, primary screen (AID 1128).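 Further: score merges feature fluorescence with signal-to-noise for each printed compound spot.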 Conditions: higher = more signal.
Test [2] has as its system Human papillomavirus type 1a E7 protein (residues 1-88). The experiment in a line: HPV1a E7 small-molecule binders, primary screen, biochemical, small-molecule microarray, residues 1-88, 635 nm (AID 1129). Conditions: small-molecule microarray binding, fluorescence 635 nm; higher = more signal.
Test [3] addresses Focal adhesion kinase 1 (Homo sapiens) (UniProt Q05397). Nature of the test: PTK2 protein binding on printed compound slides – biochemical, small-molecule microarray, 635/667 nm fluorescence, BSA, DTT, primary screen (AID 1130).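 Further: composite of spot emission at 667 nm and signal to noise over triplicate slides.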 Conditions: 635 nm fluorescence, higher = more signal.
For test [4], the system named is Fibrinogen (Alexa647-labelled). The experiment in a line: Alexa647-fibrinogen binding to printed small molecules – biochemical, small-molecule microarray, 635/667 nm fluorescence, artefact control for SMM control-protein annotation, profiling panel (AID 1131).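 Further: z-score merges 667 nm fluorescence with per-spot signal-to-noise over triplicate slides.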 Conditions: fibrinogen-A647 binding fluorescence, higher = more signal.
Test [5] addresses Follistatin (Homo sapiens) (UniProt P19883). The experiment in a line: FST protein binding to printed compounds – biochemical, small-molecule microarray, 635/667 nm fluorescence, primary screen (AID 1132). Conditions: 635 nm fluorescence, higher = more signal.
Test [6] deals with Fibroblast growth factor 2 (Homo sapiens) (UniProt P09038). Nature of the test: basic fibroblast growth factor binding to printed compounds – biochemical, small-molecule microarray, 635/667 nm fluorescence, primary screen (AID 1133). Conditions: FGF2, fluorescence 635/667, higher = more signal.
The nature of test [7]: JC-1 mitochondrial potential readout, lung cancer cells – cell-based, A549, JC-1 fluorescence, basal, 24 h, 100 nL, profiling panel (AID 1138).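 Further: A549 lung adenocarcinoma cells under basal conditions with no added stimulus; test concentration not given here.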 Conditions: higher = more signal.
The subject of test [8] is Lefty1. The experiment in a line: Lefty1 protein binding to printed compounds – biochemical, small-molecule microarray, 635/667 nm fluorescence, primary screen (AID 1139). Conditions: fluorescence 635/667, higher = more signal.
In test [9] the test system is wheat germ agglutinin (Triticum aestivum), Alexa647-labelled. Nature of the test: Alexa647-WGA lectin binding to printed small molecules – biochemical, small-molecule microarray, 635/667 nm fluorescence, artefact control for SMM control-protein annotation, profiling panel (AID 1140).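 Further: score merges 667 nm feature emission with signal to noise over triplicate slides.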 Conditions: WGA-A647 binding, 635 nm fluorescence, higher = more signal.
Test [10] deals with Luciferin 4-monooxygenase (Photinus pyralis) (UniProt P08659). Nature of the test: inhibition of purified Photinus pyralis luciferase – biochemical, luminescence, purified enzyme, 2006 set, primary screen (AID 1141).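 Further: cell-free assay with purified firefly luciferase at 100 ng per well in PBS; test concentration not given here.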 Conditions: purified firefly luciferase, SteadyGlo luminescence, 30 min; higher = more signal, called active from +8 up or from −8 down.
Test [11] relates to Wnt5a (protein binding on small-molecule microarray). Nature of the test: small molecules binding Wnt5a protein – biophysical, small-molecule microarray, 635/667 nm fluorescence, primary screen (AID 1142).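 Further: fluorescence read at 667 nm with signal to noise per printed feature.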 Conditions: 635 nm fluorescence, higher = more signal.
Test [12] is described as follows: ATP-based viability of Huh7 replicon cells – cell-based, CellTiter-Glo luminescence, basal, 48 h, cytotoxicity control for HCV replication inhibitor project, primary screen (AID 1143).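 Further: Huh7 hepatoma cells carrying a hepatitis C replication reporter with no stimulus; test concentration not given here.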 Conditions: higher = more signal, called active from +8 up or from −8 down. (In general: A replicon is a self-replicating genome or part of one, used to study replication in cells.)

Test [13] is described as follows: basal CRE-LacZ reporter activity in PC12 – cell-based, unstimulated, primary screen (AID 1145). Conditions: no forskolin, luminescence, 4.5 h, higher = more signal, called active from +8 up or from −8 down.
The nature of test [14]: forskolin-driven CRE-LacZ activity in PC12 – cell-based, CRE-LacZ reporter, forskolin-stimulated, primary screen (AID 1146).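 Further: PC12 cells with 6xCRE LacZ reporter stimulated by forskolin 10 µM; beta-galactosidase reporter signal reflecting CREB driven transcription.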 Conditions: luminescence, 4.5 h, higher = more signal, called active from +8 up or from −8 down.
In test [15] the target is Streptavidin (Streptomyces avidinii) (UniProt P22629). The experiment in a line: compounds binding control protein streptavidin – biophysical, small-molecule microarray, 635/667 nm fluorescence, artefact control for SMM compound annotation, primary screen (AID 1147).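 Further: signal reflects streptavidin binding to arrayed compounds as a control protein.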 Conditions: higher = more signal.
Test [16] can be described thus: probe aInhba binding on compound microarray – biochemical, small-molecule microarray, 635/667 nm fluorescence, primary screen (AID 1148).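 Further: score merges 667nm spot fluorescence with signal-to-noise for antibody binding to printed compounds.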 Conditions: higher = more signal.
For test [17], the target named is Torsin-1A (Homo sapiens) (UniProt O14656). The experiment in a line: TOR1A wild-type binding on microarray – cell lysate, small-molecule microarray, lysate, 635/667 nm, primary screen (AID 1149). Conditions: COS7 hTOR1A-WT lysate, 635 nm fluorescence, higher = more signal.
For test [18] the target is unchanged. The experiment in a line: torsin A mutant lysate binding on microarrays – cell lysate, small-molecule microarray, COS7 lysate, 635/667 nm fluorescence, primary screen (AID 1150).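 Further: score pools 667 nm emission and signal to noise measuring lysate protein binding.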 Conditions: COS7 hTOR1A mutant lysate, 635 nm fluorescence, higher = more signal.
Test [19] deals with Sonic hedgehog protein (Shh). Nature of the test: Sonic hedgehog microarray binding compounds – biochemical, small-molecule microarray, 635/667 nm fluorescence, primary screen (AID 1151).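 Further: Shh protein binding to compounds spotted on small-molecule microarray slides; score combines spot fluorescence intensity with signal-to-noise across triplicate slides.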 Conditions: 635 nm fluorescence, higher = more signal.

Active and inactive are the calls of the source.

Fibroblast growth factor 2 (Homo sapiens), sequence (P09038 whole entry, looked up): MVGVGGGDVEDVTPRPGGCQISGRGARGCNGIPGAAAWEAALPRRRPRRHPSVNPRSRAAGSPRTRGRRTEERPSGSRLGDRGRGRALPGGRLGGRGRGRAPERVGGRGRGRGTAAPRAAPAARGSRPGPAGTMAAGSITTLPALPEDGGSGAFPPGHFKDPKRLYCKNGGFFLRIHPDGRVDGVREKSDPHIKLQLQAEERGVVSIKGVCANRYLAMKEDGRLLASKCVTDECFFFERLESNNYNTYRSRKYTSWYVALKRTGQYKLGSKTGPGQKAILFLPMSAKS
Follistatin (Homo sapiens), sequence (P19883 whole entry, looked up): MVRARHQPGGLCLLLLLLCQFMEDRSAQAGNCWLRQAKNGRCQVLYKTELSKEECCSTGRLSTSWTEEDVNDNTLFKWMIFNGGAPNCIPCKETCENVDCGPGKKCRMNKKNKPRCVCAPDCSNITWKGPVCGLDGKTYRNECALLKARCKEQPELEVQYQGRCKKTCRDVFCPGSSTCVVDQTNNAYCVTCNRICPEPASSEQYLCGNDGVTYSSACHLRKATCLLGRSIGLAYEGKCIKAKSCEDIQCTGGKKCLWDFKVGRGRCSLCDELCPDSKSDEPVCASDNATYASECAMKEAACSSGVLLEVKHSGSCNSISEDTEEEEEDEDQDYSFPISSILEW
Luciferin 4-monooxygenase (Photinus pyralis), sequence (P08659 whole entry, looked up): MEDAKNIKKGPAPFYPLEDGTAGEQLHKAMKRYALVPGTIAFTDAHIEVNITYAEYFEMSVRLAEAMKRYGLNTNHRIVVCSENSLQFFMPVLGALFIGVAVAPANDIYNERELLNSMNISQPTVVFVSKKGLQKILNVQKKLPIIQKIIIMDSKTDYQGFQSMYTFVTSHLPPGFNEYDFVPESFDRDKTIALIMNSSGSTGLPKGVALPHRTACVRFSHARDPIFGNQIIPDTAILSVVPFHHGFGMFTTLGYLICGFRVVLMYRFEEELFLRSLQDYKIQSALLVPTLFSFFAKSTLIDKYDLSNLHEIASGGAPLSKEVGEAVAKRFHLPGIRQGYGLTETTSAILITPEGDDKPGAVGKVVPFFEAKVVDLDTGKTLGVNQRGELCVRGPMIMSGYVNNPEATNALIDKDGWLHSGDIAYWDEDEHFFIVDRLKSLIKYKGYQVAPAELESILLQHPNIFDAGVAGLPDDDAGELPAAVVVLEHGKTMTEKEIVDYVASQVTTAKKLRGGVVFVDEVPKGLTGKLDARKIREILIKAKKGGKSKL
Focal adhesion kinase 1 (Homo sapiens), sequence (Q05397 whole entry, looked up): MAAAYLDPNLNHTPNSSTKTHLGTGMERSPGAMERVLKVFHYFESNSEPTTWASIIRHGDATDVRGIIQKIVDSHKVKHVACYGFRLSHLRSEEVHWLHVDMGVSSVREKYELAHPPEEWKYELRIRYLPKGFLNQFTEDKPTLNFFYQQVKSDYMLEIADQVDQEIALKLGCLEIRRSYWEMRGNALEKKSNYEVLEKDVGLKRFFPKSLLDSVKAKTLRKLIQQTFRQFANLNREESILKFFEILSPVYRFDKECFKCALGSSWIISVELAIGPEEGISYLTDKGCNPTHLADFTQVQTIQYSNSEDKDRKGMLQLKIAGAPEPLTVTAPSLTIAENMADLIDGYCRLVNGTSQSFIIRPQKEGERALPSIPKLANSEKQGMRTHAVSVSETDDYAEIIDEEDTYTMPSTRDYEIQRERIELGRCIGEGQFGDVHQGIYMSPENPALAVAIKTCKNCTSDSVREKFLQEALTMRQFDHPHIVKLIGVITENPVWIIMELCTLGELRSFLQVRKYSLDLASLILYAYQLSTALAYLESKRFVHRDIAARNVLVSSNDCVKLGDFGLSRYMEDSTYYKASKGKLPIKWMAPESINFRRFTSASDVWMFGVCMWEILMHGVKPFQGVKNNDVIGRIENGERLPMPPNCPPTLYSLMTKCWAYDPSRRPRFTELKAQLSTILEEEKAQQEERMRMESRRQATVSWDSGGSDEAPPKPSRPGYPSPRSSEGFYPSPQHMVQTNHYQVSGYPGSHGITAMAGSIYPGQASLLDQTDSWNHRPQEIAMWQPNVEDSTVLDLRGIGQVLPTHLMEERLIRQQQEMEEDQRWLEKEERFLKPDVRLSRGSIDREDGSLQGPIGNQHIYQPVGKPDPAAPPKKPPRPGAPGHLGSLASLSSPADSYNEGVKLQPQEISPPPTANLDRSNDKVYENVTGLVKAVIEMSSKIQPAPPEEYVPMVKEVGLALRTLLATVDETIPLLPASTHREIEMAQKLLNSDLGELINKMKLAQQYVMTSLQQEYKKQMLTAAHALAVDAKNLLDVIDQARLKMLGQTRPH
Torsin-1A (Homo sapiens), sequence (O14656 whole entry, looked up): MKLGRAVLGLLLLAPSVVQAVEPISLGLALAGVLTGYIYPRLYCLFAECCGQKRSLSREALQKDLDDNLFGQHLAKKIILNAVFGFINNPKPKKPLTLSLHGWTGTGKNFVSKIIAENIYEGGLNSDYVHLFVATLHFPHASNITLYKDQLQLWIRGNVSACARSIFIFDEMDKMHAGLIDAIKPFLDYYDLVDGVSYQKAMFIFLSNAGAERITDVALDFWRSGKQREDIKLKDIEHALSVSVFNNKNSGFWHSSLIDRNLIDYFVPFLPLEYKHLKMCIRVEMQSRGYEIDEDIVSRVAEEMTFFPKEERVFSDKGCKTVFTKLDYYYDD
Streptavidin (Streptomyces avidinii), sequence (P22629 whole entry, looked up): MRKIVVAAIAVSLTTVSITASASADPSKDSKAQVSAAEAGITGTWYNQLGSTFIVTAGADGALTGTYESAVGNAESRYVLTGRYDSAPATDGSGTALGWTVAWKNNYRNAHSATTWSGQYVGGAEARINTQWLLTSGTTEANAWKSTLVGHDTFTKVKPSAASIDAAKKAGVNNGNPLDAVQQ

Take `C=CCc1cccc([C@@H]2[C@@H](C)CC[C@H]3C(=O)N4[C@H](c5cccc(CC=C)c5)[C@@H](C)CC[C@H]4C(=O)N23)c1`: the composite z-score turned out to be 0.22 in [1]; 1.09 in test [2]; 0.19 in test [3]; 0.991 in [4]; 1.28 in test [5]; 0.704 in test [6]. Besides, the composite z-score in test [8] came to 0.644; in test [9] it was 0.846; in test [11], 0.205; in [15], 0.898; in [16], 0.0968; in test [17], 0.392. Further, the composite z-score in test [18] worked out at 0.203; in test [19] it was 0.946. Further, the z-score is 3.36 in test [7]; -0.744 (inactive) in [10]; -3.75 (inactive) in [12]; 3.64 (inactive) in test [13]; -0.353 (inactive) in [14].

Turning to `CN1CCC(CCCO)=CC1C1CC1` (centres undefined), the composite z-score in [1] is 0.346; in test [2], -0.256; in test [3], -0.233; in test [4] it was -0.146; in test [5] it was 0.803; in test [6], 0.923. Further, the composite z-score is 1.12 in test [8]; -0.59 in [9]; 0.0651 in test [11]; -0.0672 in [15]; -0.202 in test [16]; 0.759 in [17]. The composite z-score stood at 0.0677 in test [18] and 1.23 in test [19]. For the same molecule, the z-score was 0.949 in test [7]; -0.703 (inactive) in test [10]; -3.2 (inactive) in test [12]; -0.131 (inactive) in [13]; -1.36 (inactive) in test [14].

As for `CC(C)(C)OC(=O)CC[C@@]1(C(=O)NCc2ccccc2)N=C(c2ccc(OCCCO)cc2)O[C@@H]1c1ccccc1`, the composite z-score in test [1] turned out to be 2.76; in test [2], 1.25; in test [3], 1.18; in test [4] it was 0.966; in [5], 1.16; in test [6] it was 0.244. The composite z-score is 0.353 in test [8]; 1.53 in [9]; 0.337 in test [11]; 1.41 in test [15]; 0.346 in test [16]; 0.461 in test [17]. Moreover, the figures for the composite z-score in test [18] and in test [19] were 1.04 and -0.282, respectively. Further, the z-score in [7] was 0.614; in [10], -1.54 (inactive); in [12], -4.58 (inactive); in test [13], 0.573 (inactive); in test [14], -2.42 (inactive).

Take `COc1ccc(CCNC(=O)[C@@]2(c3ccc([N+](=O)[O-])cc3)CC(=O)N(C(C)C)[C@@H]2c2ccc(CO)cc2)cc1`: the composite z-score in test [1] is -0.601; in test [2], -0.622; in [3], -0.637; in test [4], -2.13; in test [5] it was -0.669; in test [6], -0.848. For the same molecule, the composite z-score is -2.2 in [8]; -0.81 in test [9]; -0.326 in test [11]; -0.698 in [15]; -0.255 in test [16]; -1.09 in test [17]. The composite z-score in [18] was -0.87; in [19], -0.775. Besides, the z-score in test [7] was 0.774; in test [10] it was -0.939 (inactive); in test [12], -3.13 (inactive); in [13], 0.0909 (inactive); in [14], -1.25 (inactive).

Take `CO[C@@H]1COC(=O)[C@H](C)NC(=O)CC=C[C@@H](C)[C@H](NS(=O)(=O)c2ccc(C)cc2)COC(=O)CC=C[C@@H]1C`: the composite z-score was 0.373 in test [1]; 0.0643 in [2]; -0.181 in test [3]; -0.412 in [4]; -0.268 in test [5]; 0.0544 in test [6]. The composite z-score in [8] was -0.0101; in [9] it was -0.872; in [11] it was 0.0543; in [15], -0.193; in [16] it was -0.145; in [17], 0.56. Further, the composite z-score in test [18] turned out to be 0.252; in test [19], 0.0208. The z-score in test [7] is 1.43; in test [10] it was -1.11 (inactive); in [12] it was 0.189 (inactive); in [13], -0.0234 (inactive); in test [14] it was -0.445 (inactive).

As for `C=CCNC(=O)[C@H]1[C@@H]2C(=O)O[C@@H](c3ccccc3)[C@@H](c3ccccc3)N2[C@@H](c2ccccc2OCCO)[C@]12C(=O)N(C(=O)OCCOC)c1ccc(C#CCC(C(=O)OC)C(=O)OC)cc12`, the composite z-score amounted to 2.1 in test [1]; 1.2 in [2]; 0.751 in test [3]; 0.709 in [4]; 1.24 in test [5]; 1.06 in test [6]. Besides, the composite z-score was 0.779 in [8]; 1.08 in [9]; 0.302 in [11]; -0.204 in [15]; 0.225 in [16]; 0.825 in [17]. Further, the composite z-score in [18] was 0.946; in test [19], 1.81. For the same molecule, the z-score in [7] was -1.18; in test [10], -0.509 (inactive); in test [12], -3.84 (inactive); in test [13] it was 0.775 (inactive); in test [14], 0.105 (inactive).
